Consider 34 molecules from PubChem BioAssay (NCATS).

Values joined by “and” are separate entries in the source; they are usually repeats but may differ in a detail not shown here. Equal values may be shown once. Records with an inconclusive call do not appear. More than one record can exist for a structure, and the calls need not agree. Active and inactive are the calls of the source. The call rests on the fitted dose curve; in most records, active means well fitted inhibition curve with a large enough effect; inconclusive means small, poorly fitted or top-dose-only effect; inactive means flat fitted curve, though single readings scatter. Non-standard residues stand in square brackets, D forms with d. Residues, ends and D or L forms follow the SMILES beside them. *: point of attachment. Nva = CCC[C@H](N)C(=O)O; Cbz = O=C(OCc1ccccc1)*
On the % scale 0 is the no-effect control and ±100 the full control effect; potency means the concentration at half of the fitted maximal effect.

One experiment deals with HaCat. The experiment can be described thus: Cytotoxic Profiling of Annotated Libraries Using Quantitative High-Throughput Screening (AID 1296008). Further: nearly all actives have a fitted effect of over 60% in size. As to conditions: Five cell lines viability, CellTiter-Glo ATP luminescence, 48-72 h; max response: hits give low values. Put shortly:
(§1)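 Cells exposed to compounds for 48 or 72 hr at 37 degrees Celsius. Viability read as ATP-coupled luminescence with CellTiter-Glo after 10 min at room temperature.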
As to `c1cncc(CN2CCC(n3ncc4c(N5CCOCC5)nc(-c5ccc6[nH]ccc6c5)nc43)CC2)c1`, the Potency was 14.8 µM (active) and 18.4 µM (active).
With `COc1ccc(C=Cc2cc(OC)c(OC)c(OC)c2)cc1NC(=O)[C@H](N)CO`, the max response is 4.22% (inactive).
With `C[C@H]1O[C@H](O[C@H]2[C@H](O)[C@@H](O)[C@@H](O[C@H]3[C@H](O)[C@@H](O)C(O)O[C@H]3CO)O[C@H]2CO)[C@H](O)[C@@H](O)[C@H]1N[C@H]1C=C(CO)[C@@H](O)[C@H](O)[C@@H]1O` (some centres not stated), the max response is -16.9% (inactive).
Take `COc1cc(N2CCC(C(N)=O)CC2)ccc1Nc1nc(N)c(Cl)c(Nc2ccccc2S(=O)(=O)C(C)C)n1`: the max response is -18.3% (inactive).
As to `CCC[C@@H](C=O)NC(=O)[C@H](CC(C)C)NC(=O)[C@H](CC(C)C)NC(=O)OCc1ccccc1` (Cbz-Leu-Leu-[Nva]-aldehyde), the Potency was 9.35 µM (active).
For the molecule `CC(Cc1ccc(O)c(O)c1)(NN)C(=O)O` (configuration not stated), the max response was -11% (inactive).
`C[C@H](NCc1ccc2c(c1)nc(NC(=O)c1ccc(-c3cn[nH]c3)s1)n2CCc1ccccc1)C(C)(C)C`: the Potency is 2.96 µM (active).

The next experiment concerns KB-3-1. The experiment is described as above. As to conditions: Five cell lines viability, CellTiter-Glo ATP luminescence, 48-72 h; max response: hits give low values. Put shortly:
as §1
As for `CCc1nc(-c2cccc(C)c2)c(-c2ccnc(NC(=O)c3ccccc3)c2)s1`, the max response was -16.2% (inactive).
For `C#C[C@]1(O)CC[C@@H]2[C@@H]3CCC4=CC(=O)CC[C@@H]4[C@H]3CC[C@@]21CC`, the max response was -5.98% (inactive).
Regarding `Nc1ccc(C(=O)Nc2cccc(-c3nc(N4CCOCC4)c4oc5ncccc5c4n3)c2)cn1`, the Potency was 20.6 µM (active) and the molecule was called inactive.
With `O=C(O)C=Cc1ccc(Cn2ccnc2)cc1`, the molecule was called inactive.
As for `Cc1cnc(Nc2ccc(CN3CCOCC3)cc2)nc1Nc1cccc(S(=O)(=O)NC(C)(C)C)c1`, the Potency was 4.18 µM (active) and 1.46 µM (active).
In the case of `Cc1cc(C(=O)NOCCO)c(Nc2ccc(I)cc2F)n(C)c1=O`, the max response was -2.94% (inactive).
For the molecule `O=C(Nc1ccc(Oc2ccnc3[nH]ccc23)c(F)c1)c1cccn(-c2ccc(F)cc2)c1=O`, the molecule was classed as inactive.
`CCOC(=O)C1=C(C)NC(=S)NC1c1cccc(O)c1` (configuration not stated): the Potency is 0.0469 µM (active).
Consider `CN[C@@H]1C[C@H]2O[C@@](C)([C@H]1OC)n1c3ccccc3c3c4c(c5c6ccccc6n2c5c31)C(=O)N[C@H]4O`, for which the Potency was 2.64 µM (active).
Consider `CCN1CCN(C(=O)N[C@H](C(=O)N[C@@H]2C(=O)N3C(C(=O)O)=C(CSc4nnnn4C)CS[C@@H]23)c2ccc(O)cc2)C(=O)C1=O`, for which the outcome was inactive.
Turning to `CC(C)(N)c1ccc(-c2nc3ccccc3nc2-c2ccccc2)cc1`, the Potency is 1.87 µM (active).
With `CCOC(=O)N1CCN([N+]([O-])=NOc2ccc([N+](=O)[O-])cc2C#N)CC1`, the Potency was 16.6 µM (active).
On the same count and under the same terms, to `COc1cc2c(Nc3ccc(Cl)c(Cl)c3F)ncnc2cc1OCC1C[C@@H]2CN(C)C[C@H]2C1` belongs 5.9 µM (active); to `CO[C@@H]1[C@@H](O)[C@H](O)[C@@H](n2c3c(Cl)cccc3c3c4c(c5c6cccc(Cl)c6[nH]c5c32)C(=O)NC4=O)O[C@@H]1CO`, 2.96 µM (active).
For the molecule `CCOC(=O)[C@@H](N)Cc1ccc(-c2cc(O[C@H](c3ccc(Cl)cc3-n3ccc(C)n3)C(F)(F)F)nc(N)n2)cc1`, the max response was 6.69% (inactive).
`O=C(O)c1ccc(Nc2ncc3c(n2)-c2ccc(Cl)cc2C(c2c(F)cccc2F)=NC3)cc1`: the Potency was 18.7 µM (active) and 5.8 µM (active).
Turning to `COc1ccc(S(=O)(=O)Nc2cccnc2Nc2ccc(O)cc2)cc1`, the Potency was 332 nM (active) and 820 nM (active).
With `CCN(CC)Cc1ccc2cc(COC(=O)Nc3ccc(C(=O)NO)cc3)ccc2c1`, the Potency is 1.16 µM (active).
With `c1cc(CN2CCCNCCNCCCNCC2)ccc1CN1CCCNCCNCCCNCC1`, the max response is -8.95% (inactive).
As to `CC(C)N1[N]C(=C2C=c3cc(O)ccc3=N2)c2c(N)ncnc21`, the Potency is 1.18 µM (active).
Turning to `CCOc1cc2ncc(C#N)c(Nc3ccc(OCc4ccccn4)c(Cl)c3)c2cc1NC(=O)C=CCN(C)C`, the max response was -18.5% (inactive).
As for `COc1cccc2c1C(=O)c1c(O)c3c(c(O)c1C2=O)C[C@@](O)(C(=O)CO)C[C@H]3O[C@H]1C[C@H](N)[C@H](O)[C@H](C)O1`, the Potency is 0.526 µM (active).
Consider `NC(=O)c1ncn([C@@H]2O[C@H](CO)[C@@H](O)[C@@H]2O)c1O`, for which the max response is 6.36% (inactive).
For `CCCCOc1ccc(C(=O)Nc2ccc(F)cc2F)cc1`, the max response was 0.701% (inactive).
As to `Nc1ncn([C@@H]2O[C@H](CO)[C@@H](O)[C@@H]2O)c(=O)n1`, the Potency was 8.33 µM (active).
For the molecule `Cn1cc(CNCC2CCN(c3ncc(C(=O)NO)cn3)CC2)c2ccccc21`, the Potency was 0.132 µM (active).
For the molecule `N#CC(=C(O)c1ccc(Cl)cc1Cl)c1nc2cc(Cl)ccc2c(=O)[nH]1`, the max response is 3.32% (inactive).
Regarding `c1cncc(CN2CCC(n3ncc4c(N5CCOCC5)nc(-c5ccc6[nH]ccc6c5)nc43)CC2)c1`, the Potency is 10.3 µM (active).
For `COc1ccc(C=Cc2cc(OC)c(OC)c(OC)c2)cc1NC(=O)[C@H](N)CO`, the Potency is 0.003 µM (active).
`C[C@H]1O[C@H](O[C@H]2[C@H](O)[C@@H](O)[C@@H](O[C@H]3[C@H](O)[C@@H](O)C(O)O[C@H]3CO)O[C@H]2CO)[C@H](O)[C@@H](O)[C@H]1N[C@H]1C=C(CO)[C@@H](O)[C@H](O)[C@@H]1O` (some centres not stated): the max response is 4.29% (inactive).
Regarding `COc1cc(N2CCC(C(N)=O)CC2)ccc1Nc1nc(N)c(Cl)c(Nc2ccccc2S(=O)(=O)C(C)C)n1`, the max response is 2.09% (inactive).
For `CCC[C@@H](C=O)NC(=O)[C@H](CC(C)C)NC(=O)[C@H](CC(C)C)NC(=O)OCc1ccccc1` (Cbz-Leu-Leu-[Nva]-aldehyde), the Potency was 2.96 µM (active).
`CC(Cc1ccc(O)c(O)c1)(NN)C(=O)O` (configuration not stated): the max response is -1.08% (inactive).
Regarding `C[C@H](NCc1ccc2c(c1)nc(NC(=O)c1ccc(-c3cn[nH]c3)s1)n2CCc1ccccc1)C(C)(C)C`, the Potency was 1.05 µM (active).
